Screens as filed in PubChem.
HTT aggregate = inhibitors of mutant huntingtin aggregate formation in PC12 cells. 220,000 tested, 1.1% active. AID 1688. PC12 HttQ103-GFP aggregates, Acumen cytometry, 40 h. Potency, µM (series often up to 46.1 µM), inactives show at the highest dose activity change, negative = inhibition, actives largely listed as inhibitors; note: potency is the fitted concentration of half-maximal effect; % is set by controls: 0 for no effect and ±100 for the full control effect; nearly all actives have a fitted effect of over 60% in size
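Read-out: GFP aggregate count by laser scanning cytometer (488 nm excitation, 500-530 nm emission, 1–25 µm objects >6 SD above background). Cells: PC12, inducible HTTex1-Q103-GFP, 100 nM tebufenozide; compounds titrated.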
CBFb RUNX1 block = CBF-beta/RUNX1 interaction disruption; 230,000 tested, under 10 active; Q01196+Q13951; Potency, µM (series often up to 59.8 µM), for inactives: at the top dose activity, negative = inhibition, hits mostly inhibitors; AlphaScreen CBFb-His/RUNX1-biotin binding, biochemical; note: % of control where 0% means no effect
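Compounds were screened at multiple concentrations against a preformed CBF-beta(His)/RUNX1(biotin) complex (30 nM of each) for 15 min at room temperature, followed by 90 min with nickel and streptavidin beads and AlphaScreen reading.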
ALDH1A1 block = inhibitors of human aldehyde dehydrogenase 1A1; Purified ALDH1A1, NADH fluorescence, propionaldehyde substrate; P00352; Potency, µM (highest dose often 75.3 µM), for the others: at the top dose activity, negative = inhibition, actives largely listed as inhibitors; 220,000 tested, 7.3% active; active = well fitted inhibition curve with a large enough effect, not every such curve was filed as active; inconclusive = small, poorly fitted or top-dose-only effect, or another doubt; inactive = no such curve, though single readings can be large or run the other way;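 note: potency is the fitted concentration of half-maximal effect; plate controls were no enzyme wells and a reference inhibitor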
Target sequence (P00352 whole entry, looked up): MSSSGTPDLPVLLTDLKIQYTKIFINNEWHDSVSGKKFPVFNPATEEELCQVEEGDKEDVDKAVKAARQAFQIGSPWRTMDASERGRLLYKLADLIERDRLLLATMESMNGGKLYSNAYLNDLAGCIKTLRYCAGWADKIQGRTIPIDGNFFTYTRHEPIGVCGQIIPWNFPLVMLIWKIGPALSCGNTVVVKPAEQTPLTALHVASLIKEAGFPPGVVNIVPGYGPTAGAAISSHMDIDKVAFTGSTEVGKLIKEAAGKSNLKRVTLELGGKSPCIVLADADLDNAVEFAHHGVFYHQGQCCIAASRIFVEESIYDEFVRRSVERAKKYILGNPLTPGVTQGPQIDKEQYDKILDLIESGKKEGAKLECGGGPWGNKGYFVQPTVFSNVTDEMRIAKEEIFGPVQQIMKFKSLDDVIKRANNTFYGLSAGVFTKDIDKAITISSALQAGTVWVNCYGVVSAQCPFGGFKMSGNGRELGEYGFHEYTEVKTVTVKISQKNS
PNC assembly inh = inhibitors of perinucleolar compartment assembly | activity change (PNC), negative = inhibition, % at 10 µM | 140,000 tested, 3.1% active | PC3M PTB-GFP, PNC prevalence imaging, 16 h; stronger effect = lower value;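 active = readout at or below -70, meaning at least 70% loss of cells showing the perinucleolar compartment, a nuclear body marking cancer cells; inconclusive = readout between -30 and a set limit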;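 note: plate controls were DMSO wells for no effect and camptothecin positive control wells for full effect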
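Read-out is percentage of cells bearing a perinucleolar compartment, from automated 20x imaging of fixed, Hoechst-stained PC3M PTB-GFP cells. Cells were seeded 4 h, then exposed 16 h to compound (23 nl of library stock) in duplicate plates.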
HPGD block = inhibitors of human 15-hydroxyprostaglandin dehydrogenase (HPGD) | P15428 | purified HPGD, NADH fluorescence kinetic, PGE2 substrate | Potency, µM, without a hit: at the highest dose activity change, negative = inhibition, most hits filed as inhibitors | 150,000 tested, 4.3% active | AID 894; active = well fitted inhibition curve with a large enough effect, not every such curve was filed as active; inconclusive = small, poorly fitted or top-dose-only effect, or another doubt; inactive = no such curve, though single readings can be large or run the other way; note: potency is the fitted concentration of half-maximal effect; % is set by controls: 0 for no effect and ±100 for the full control effect
Target sequence (P15428 whole entry, looked up): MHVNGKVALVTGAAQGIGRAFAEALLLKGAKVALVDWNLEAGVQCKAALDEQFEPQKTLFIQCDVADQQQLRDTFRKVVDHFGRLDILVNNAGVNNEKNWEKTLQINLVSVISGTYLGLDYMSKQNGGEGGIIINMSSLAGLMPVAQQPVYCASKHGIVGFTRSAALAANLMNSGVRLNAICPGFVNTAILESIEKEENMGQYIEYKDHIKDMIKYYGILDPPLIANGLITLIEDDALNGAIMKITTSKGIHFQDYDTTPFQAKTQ
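20 nM HPGD preincubated 15 min at room temperature with compound in 50 mM Tris-HCl pH 8, 0.01% Tween 20. Started with 1 mM NAD+ and 30 uM prostaglandin E2; NADH fluorescence (360/450 nm) read 5 times over 30-s intervals, last minus first.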
HTT ATP protect = protects HTT-Q103 PC12 cells, measured by ATP | PC12 HTT-Q103 induced, cytoprotection, ATP luminescence, 40 h | 230,000 tested, 0.14% active | Potency, µM (series often up to 56.4 µM), without a hit: cytoprotection (ATP increase), most hits filed as activators; note: potency is the fitted concentration of half-maximal effect; % of control where 0% means no effect; nearly all actives have a fitted effect of over 45% in size
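PC12 cells with ecdysone-inducible HTT exon 1 Q103-GFP, induced with 100 nM tebufenozide and co-treated with library compounds in a dose series (1536-well, 1500 cells/well). Cytoprotection read as ATP content by ATPlite luminescence.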
* hit, by the source's call; u = inconclusive; x = no result shown; [ ] = remark or other dose. Compounds with a hit are over-represented: about 11% of the library has one in this group of screens. Unless noted, calls come from the whole dose curve; as a rule, active = well fitted curve in the direction sought with a large enough effect; inconclusive = small, poorly fitted or top-dose-only effect, or another doubt; inactive = no such curve, though single readings can be large; an effect the other way counts as inactive or inconclusive.

SMILES | HTT aggregate | CBFb RUNX1 block | ALDH1A1 block | PNC assembly inh | HPGD block | HTT ATP protect
COc1cccc(OCc2nnc(SCC(=O)NCc3ccco3)n2C)c1 | 0% | -3% | 8% | 7 | -8% | -17%
CCN1CCN(CC(O)COCC2COc3ccccc3O2)CC1 (centres undefined) | -13% | -3% | 28µM* | x | x | -48%
Cc1ccc(-n2c(=S)[nH]c3sc4c(c3c2=O)CCc2ccccc2-4)cc1 | u | -4% | -6% | 41 | x | 3%[10 µM]
CN1CCN(c2ccc(Cl)cc2NS(=O)(=O)c2ccccc2Cl)CC1 | -14% | 0% | 14µM* | 21 | -9% | -16%[10 µM]
O=C(COC(=O)Cc1c(Cl)cccc1Cl)NCCC1=CCCCC1 | 14% | 8% | -6% | 26 | 13µM* | -10%[1.9 µM]
COc1cc2c(cc1OC)C(/C=C/c1ccc(OC)c(OC)c1OC)=NCC2 | x | 3% | 8% | x | -16% | -185%
Cc1cccc(N2CC(C(=O)OCC(=O)c3ccc(OC(=O)c4cccs4)cc3)CC2=O)c1C (centres undefined) | 5% | 2% | -2% | -83* | -13% | 15%
C=CCOC(=O)C1=C(C)NC(=O)NC1/C=C/c1ccccc1 (centres undefined) | -5% | 1% | -1% | -13 | -4% | 6%
CCOC(=O)C1=C(C)OC(N)=C(C#N)C1c1ccccc1 (centres undefined) | 18%[9.22 µM] | -2% | 22µM* | x | x | 40%[10 µM]
COc1ccc(CN2C=C3C(=O)C(C)(OC(=O)CCc4ccccc4)C(=O)C=C3C=C2c2ccc(C#N)cc2)cc1 (centres undefined) | 14%[9.22 µM] | u | 3.5µM* | x | -10% | -10%[10 µM]
Cc1cccc(N2C(=O)C(CC(=O)Nc3cccc(F)c3)N(CCc3ccncc3)C2=O)c1 (centres undefined) | -3% | 1% | -4% | x | x | -51%
O=C(N/N=C/c1cccc(F)c1)c1c(O)c2ccccc2[nH]c1=O | u | -3% | 9% | -28 | -17% | -1%[10 µM]
COCCCNC(=S)NNC(=O)c1csc2ccccc12 | -16% | -2% | 11% | u | -16% | 13%[10 µM]
Cn1nnc2sc3c(c2c1=O)CCCC3 | -6% | 1% | 13µM* | u | 32µM* | -15%
COC(=O)c1ccc(NC(=O)CN2CCC(NC(=O)c3ccco3)CC2)cc1 | 15% | 4% | 8% | x | x | -35%
O=C(NNCS(=O)(=O)O)c1ccncc1 | 3% | x | x | x | x | -2%
CN(C)c1ccc(/C=N\NC(=O)c2cnc3ccccc3c2)cc1 | x | x | -12%[13.5 µM] | x | -2% | -2%[10 µM]
CCOC(=O)N=Nc1c(O)n(CC(=O)OC)c2ccccc12 | 2% | -13% | 7.1µM* | x | x | u
Cc1ccccc1N=Cc1cccc(O)c1O | 14% | u | 5µM* | u | -7% | x
Cc1cccc(-n2nnnc2-c2cnccc2C(F)(F)F)c1C | -6%[9.22 µM] | 0% | 16µM* | x | x | 7%[10 µM]
O=C(c1ccc(-n2cccc2)cc1)N1CCN(Cc2ccccc2)CC1 | -14% | -19% | -10% | 24 | -12% | -13%
COC(=O)C1=C(C(=O)OC)[C@@H]2N(Cc3ccccc3)c3ccccc3[C@@]23C[C@@H](C(=O)OC)N(S(=O)(=O)c2ccc4c(c2)OCCN4C)C3=N1 | x | -16%[13.1 µM] | -2%[13.5 µM] | x | -7% | -17%[10 µM]
CCCCNC(=O)Cc1coc2ccc3ccccc3c12 | 2% | 2% | -1% | 33 | 14µM* | 3%
O=C(Nc1ccon1)c1ccc(N2CCCCC2)c([N+](=O)[O-])c1 | -13% | -11% | 13µM* | x | x | u
CCOC(=O)C(=CNc1ccc(C(F)(F)F)cc1)C(=O)OCC | 3%[9.22 µM] | 6% | x | x | x | -4%[10 µM]
SMILES | HTT aggregate | CBFb RUNX1 block | ALDH1A1 block | PNC assembly inh | HPGD block | HTT ATP protect
Cc1oc(C(C)(C)C)c(CN2CCOCC2)c1C(=O)O | 12%[9.22 µM] | 4% | -8% | x | x | 19%[10 µM]
CCS(=O)(=O)Nc1ccc(-c2nnc(SCC(=O)c3cccc(OC)c3)o2)cc1 | 4% | 0% | 3.2µM* | u | u | -11%
Cc1c(C(=O)Nc2ccc(Oc3ccccc3)cc2)sc2nc3n(c(=O)c12)CCC3 | 4.5µM* | -3% | u | 6 | -27% | -44%
CC(C)C[C@@H](CC(=O)N[C@@H](CCCN)CC(=O)N[C@@H]1CCNC[C@H]1C(=O)N[C@H](CC(=O)N[C@@H](CCC(=O)O)CC(=O)O)Cc1c[nH]c2ccccc12)NC(=O)[C@@H]1CCCC[C@H]1N | x | 10% | -3% | x | -5% | u
CSCC(=O)Nc1cc(C)on1 | -3%[9.22 µM] | 6% | x | x | x | -7%[10 µM]
Cc1ccc(OCC(=O)N2CCN(C(=O)c3cccc(F)c3)CC2)cc1 | 1% | 4% | u | x | x | 17%
O=Cc1cccn1-c1nccc(-c2ccco2)n1 | 6% | 11% | 22µM* | x | x | -12%[10 µM]
CC(/C=N/NC(=O)CSc1ccccn1)=C\c1ccc(C(C)C)cc1 | -1% | -6% | 25µM* | 6 | -28% | -11%[10 µM]
Cc1c(Cl)ccc2c1NC(=O)[C@]21[C@@H]2C(=O)N(Cc3ccccc3)C(=O)[C@@H]2[C@@H]2CCCN21 | -32% | 3% | 2.8µM* | -127* | -27% | -7%[0.074 µM]
O=C(COc1ccc(Cl)cc1Cl)NN1C(=O)/C(=C\c2ccc(Cl)cc2)SC1=S | -2% | -2% | 5% | x | x | u
O=C(c1cccs1)N(c1ccc(Br)cc1)C1C=CS(=O)(=O)C1 (centres undefined) | 5% | 2% | 9% | x | x | -28%
Nn1c(SCC(=O)N2CCCc3ccccc32)nnc1-c1ccccc1 | -11% | 1% | -8% | -23 | 4% | 6%
COc1ccc(CC(=O)NCCC2=CCCCC2)cc1 | 4% | 5% | 24µM* | x | x | x
Cn1c(=O)c(-c2ccc(Cl)cc2)nc2cnc(Nc3ccccc3)nc21 | x | x | 20% | x | x | 1%
O=C1N=C(N2CCOCC2)S/C1=C1\C(=O)N(Cc2ccccc2)c2ccc(Br)cc21 | 24% | -2% | u | 39 | -4% | -14%[0.074 µM]
CC(=O)N/C(=C/c1ccc(OS(=O)(=O)c2ccc(C)cc2)cc1)C(=O)NCCCO | 11%[9.22 µM] | 8% | 2.2µM* | x | x | 10%[10 µM]
Fc1cccc(Cl)c1CSc1nnc(CN2CCOCC2)n1-c1ccccc1 | -8% | 3% | 0% | 21 | 1% | -24%
O=C(CC1COc2ccccc2O1)NCCc1ccccc1 (centres undefined) | 15% | 6% | -15% | 50 | 7.1µM* | -31%
Cc1cc(N=NC(=O)c2ccccc2O)c2ccccc2c1O | u | -7% | -6% | x | x | -119%
Cc1ccc(C(=O)CN(Cc2ccccc2)C2=NCCS2)cc1 | 12% | -3% | 20µM* | u | -1% | -1%[10 µM]
Cc1cccc(-c2n[nH]c(=S)n2/N=C/c2ccc(C)s2)c1 | -4% | -9% | -1% | u | 4µM* | x
COc1cccc(C(=O)/C=C/c2ccc(SC)cc2)c1 | -17% | -7% | 16µM* | 61 | -19% | -18%
